Screening data deposited in PubChem by several laboratories.
SMARCA2 activ: activators of SMARCA2 function | MG213 cells, MMTV-luciferase reporter, dexamethasone, overnight | activation, % at 9.1 µM | 1% of 370,000 active | AID 652017; in the data active means activation above about 7.8%;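 further: 0% = vehicle wells and 100% = reference activator wells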
Gli-Sufu antag: Gli-Sufu pathway antagonism; Sufu-KO-LIGHT fibroblasts, Gli luciferase reporter luminescence; inhibition, % at 5 µM; 0.74% of 340,000 active;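 active means inhibition above about 55%, limit read from the data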;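 further: 0% = DMSO-treated cells and 100% = wells with medium but no cells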
NR2F2 inh: blocks human COUP-TFII nuclear receptor; P24468; HEK293T NGFI-A luciferase reporter, luminescence; inhibition, % at 8.6 µM; AID 686940; 0.7% of 370,000 active;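 active means inhibition above a per-plate cutoff, mean inhibition of test wells between control levels plus 3 SD, cut at about 38% in these data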;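 further: cells cotransfected with COUP-TFII expression vector driving the NGFI-A reporter; 0% = median of COUP-TF2 test wells and 100% = reporter-only cells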
GalR3 antagonist: human GalR3 antagonism; AID 651719; 0.44% of 360,000 active; HEK293 GalR3-CNG cAMP membrane potential fluorescence; galR3 body fused to GalR1 C-terminus; inhibition, % at 3 µM;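 active means inhibition above the screen-wide average plus 3 SD, cut at about 13% in these data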;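 further: forskolin and galanin both at EC90 stimulate the cells; cAMP rise reported by CNG channel membrane potential dye signal; 0% = forskolin plus galanin with DMSO and 100% = forskolin alone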
Target sequence (O60755 1-299 limits assumed): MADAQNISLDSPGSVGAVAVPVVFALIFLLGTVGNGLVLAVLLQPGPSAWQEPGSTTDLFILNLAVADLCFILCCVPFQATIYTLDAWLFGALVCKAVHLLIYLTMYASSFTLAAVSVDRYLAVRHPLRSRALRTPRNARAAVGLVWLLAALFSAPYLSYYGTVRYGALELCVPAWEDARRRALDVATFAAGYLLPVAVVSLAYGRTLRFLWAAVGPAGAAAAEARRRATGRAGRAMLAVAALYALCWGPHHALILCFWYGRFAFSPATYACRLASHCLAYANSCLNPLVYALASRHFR
FXN GAA850 act: activators of GAA850 frataxin (FXN) promoter. HEK293 lucGAA850 FXN promoter luciferase reporter, 24 h; percent of 10 µM SAHA response. activation, % at 6 µM. 0.56% of 360,000 active. AID 540364;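 active means activation above the average of all compounds screened plus 3 SD, cutoff fixed separately per campaign, cut at about 7.5% in these data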;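 further: 0% = DMSO wells and 100% = 10 µM SAHA wells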
Cardio protect: modulators protecting cardiomyocytes from myocardial damage. protection from H2O2 cell death, % at 20 µM. H9c2 cardiomyocytes, H2O2 injury protection, ATPLite, 2 h. AID 588492. 0.63% of 360,000 active;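 active means compounds giving at least 50% protection of heart cells from peroxide-induced death in the single-dose screen, raw or plate-pattern-corrected value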;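 further: 0% = DMSO wells with peroxide and 100% = DMSO wells without peroxide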
GAA30 FXN cntr: GAA30 FXN promoter activation counter-screen | shares compounds with FXN GAA850 act | HEK293 lucGAA30 FXN promoter luciferase, 24 h; DMSO = 0%, 5 µM ipriflavone = 100% | activation, % at 6 µM | 66% of 1,900 active | AID 588350;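 active means mean activation above the mean of solvent-only control wells plus 3 SD, cut at about 22% in these data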;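 further: counterscreen of GAA850 promoter hits where activity marks nonselective or luminescence artifacts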
FXN GAA850 conf: confirmation of GAA850 frataxin (FXN) promoter activators | shares compounds with FXN GAA850 act | AID 588351 | activation, % at 6 µM | HEK293 lucGAA850 FXN promoter luciferase reporter, 24 h; 100% = activation by SAHA | 86% of 1,900 active;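 active means mean activation above a set limit taken from the primary screen, cut at about 8% in these data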;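 further: 0% = DMSO wells and 100% = 10 µM SAHA wells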
* hit, by the source's call; / = no result given. Sampled rows, rich in hits. Any-hit rate of the full collection: about 3.4%.

SMILES	SMARCA2 activ	Gli-Sufu antag	NR2F2 inh	GalR3 antagonist	FXN GAA850 act	Cardio protect	GAA30 FXN cntr	FXN GAA850 conf
Fc1ccc(-c2n[nH]c(=S)n2N=Cc2ccc(OCc3ccccc3)cc2)cc1	0.0	/	-12.3	/	/	/	/	/
Cc1ccc(OCCSc2nc(N)cc(N)n2)cc1	5.7	-68.5	-29.1	-1.2	9.1*	-7.6	110.0*	37.4*
CCOc1ccc(S(=O)(=O)Nc2cccnc2)cc1	-2.5	0.2	-4.7	-2.9	0.3	1.3	/	/
CC(c1ccccc1)N1CCN(C(=O)CCl)CC1 (stereo not drawn)	-4.0	-0.9	-8.3	-3.3	-14.4	-8.6	/	/
O=C(Nc1ccc(OCc2ccccc2)cc1)c1ccccc1	5.8	-49.1	-5.7	-9.1	3.6	16.6	/	/
CNC(=O)c1[nH]cnc1C(=O)NCC(=O)OCc1ccccc1	1.9	-6.5	-2.5	0.5	-0.1	17.6	/	/
C/C=C/CSc1nc2c(c(=O)[nH]c(=O)n2C)n1Cc1ccc(C)cc1	2.0	7.4	-4.5	/	28.5*	-11.2	12.7	16.8*
c1cnc2c(SCc3ccc(-c4nnco4)cc3)cccc2c1	4.6	-25.6	-23.8	-0.5	8.4*	8.8	73.9*	26.6*
N#Cc1ccc(Cn2ccc3ccc(-c4ccc5ccn(C(=O)C6CCCCC6)c5c4)cc32)cc1	1.5	/	10.4	/	/	/	/	/
Cn1c(=O)[nH]c(=O)c2c1nc([N+](=O)[O-])n2Cc1ccccc1	-9.3	-1.4	-7.5	-3.4	8.5*	-10.8	-121.2	-29.6
COCC(=O)NCCc1nc2ccccc2[nH]1	2.9	-3.5	-4.1	/	16.5*	3.3	22.4*	7.9*
Cc1ccc(SCc2[nH]nc3c2C(c2cccnc2)C(C#N)=C(N)O3)cc1 (stereo not drawn)	-1.9	1.5	15.8	-1.4	1.7	5.3	/	/
Nc1ncnc2c1ncn2C1OC(C(=O)NC2CC2)C(O)C1O (stereo not drawn)	7.2	-7.9	-80.4	/	9.7*	12.4	25.9*	14.9*
CN(C)S(=O)(=O)c1ccc(Cl)c(C(=O)NCC2CCCCC2)c1	-0.4	-4.1	-7.7	2.3	0.2	3.1	/	/
O=C(CSc1ncnc2ccccc12)NCCc1ccccc1	0.9	-1.1	4.0	-0.5	0.8	-2.1	/	/
Cc1ccc(Nc2nc(N)nc(CSc3nc4ccccc4s3)n2)cc1	0.4	-5.6	-1.2	-14.6	11.5*	-11.1	39.6*	22.0*
CCN(CC)c1ccc(S(=O)(=O)N2CCCCC2)cc1NC(=O)CN1C(=O)NC2(CCCC2)C1=O	-1.4	-3.8	-11.0	1.6	9.0*	6.1	20.9	10.4*
O=C(NCc1ccco1)c1ccc(Cn2c(=O)c3ccccc3n(Cc3cccc(Cl)c3)c2=O)cc1	1.1	11.7	8.2	-2.9	10.7*	0.6	13.0	6.0
COc1ccc(NC(=O)C(Cl)=C(Cl)Cl)cn1	0.0	6.5	12.2	-1.3	-2.6	4.8	/	/
CCCC(=O)NC(C)c1nc2ccccc2[nH]1 (stereo not drawn)	-0.3	4.6	-8.1	/	0.1	3.4	/	/
COc1ccc(/C=C/c2nc(-c3ccccc3O)n[nH]2)cc1	3.1	-52.4	-57.3	4.1	7.6*	-11.8	93.8*	23.5*
Cc1cc(C)c(C#N)c(SCc2nnc(-c3ccccc3[N+](=O)[O-])o2)n1	5.8	-88.9	-46.9	8.8	8.9*	-13.8	108.5*	40.8*
COc1ccc2[nH]c3c(c2c1)CCNC3C1CC=C(C)CC1 (stereo not drawn)	-0.3	16.6	6.3	-8.4	-6.5	16.0	/	/
CC(=O)c1ccc(NC(=S)N(C)C2CCN(C)CC2)cc1	-1.8	-12.3	-6.8	5.7	14.4*	2.8	22.1*	6.9
Fc1cccc(/C=N/Nc2ncnc3nc[nH]c23)c1	5.5	-29.1	-84.5	0.4	10.4*	2.8	113.1*	48.7*
C/C(=N\O)c1sc(-c2ccccc2)nc1C	7.9*	-99.4	-55.8	3.7	8.1*	-8.8	122.8*	34.4*
CC(=O)Nc1ccc(NC(=O)c2ccccc2Br)cc1	-4.6	/	-12.8	-6.7	-1.5	-2.9	/	/
